Screening data: PubChem, National Center for Advancing Translational Sciences (NCATS)
LASV entry inh: blocks Lassa virus binding to or entry into cells; Lassa virus pseudotype entry inhibition, cell reporter; Potency, µM (top dose mostly 37.9 µM), without a hit: at the highest dose activity change, negative = inhibition, most hits filed as inhibitors; 1.2% of 300,000 active; AID 540256; calls by dose curve; tested in HEK293 cells; also: potency is read from the fitted curve at half-maximal effect; nearly all actives have a fitted effect of over 50% in size
Vaccinia mCherry: vaccinia inhibition (mCherry reporter); Potency, µM (highest dose often 36.5 µM), without a hit: at the highest dose activity change, negative = inhibition, most hits filed as inhibitors; 0.63% of 310,000 active; Vaccinia virus mCherry reporter infection, fluorescence; AID 720579; calls by dose curve; tested in A549 cells; also: potency is read from the fitted curve at half-maximal effect; nearly all actives have a fitted effect of over 35% in size
FMDV antiviral: antivirals against foot and mouth disease virus | FMDV antiviral cell-based qHTS | Potency, µM (series often up to 57.9 µM), for inactives: at the highest dose activity change, negative = inhibition, usual class: inhibitors | 1.2% of 410,000 active | AID 1159524; calls by dose curve; tested in HEK293T cells; also: read-out not given here; potency is read from the fitted curve at half-maximal effect; nearly all actives have a fitted effect of over 45% in size
HCMV inh: human cytomegalovirus inhibition; activity change, negative = inhibition, % at 57.5 µM; HFF cells, HCMV-luciferase reporter, 72 h; hits give low values; 4.5% of 410,000 active; in the data active = activity change below about -60%; inconclusive = no clear call, values can overlap the other calls; inactive = above about -39%
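Cell-based, HFFs, 1000 cells/well, 16 h 37C; cpds in DMSO + HCMV-luc, MOI 1 PFU/cell; 72 h 37C; OneGlo luminescence after 5 min RT; norm. to buffer vs Salinomycin 10uM.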
Vaccinia Venus: vaccinia inhibition (Venus reporter). Vaccinia virus Venus reporter expression, fluorescence. Potency, µM (top dose mostly 36.5 µM), for the others: top-dose activity change, negative = inhibition, usual class: inhibitors. 0.46% of 330,000 active. AID 720580; calls by dose curve; tested in A549 cells; also: potency is read from the fitted curve at half-maximal effect; nearly all actives have a fitted effect of over 30% in size
Marburg entry inh: blocks Marburg virus binding to or entry into cells | Marburg virus pseudotyped entry inhibition, cell reporter | Potency, µM (highest dose often 37.8 µM), for inactives: at the top dose activity change, negative = inhibition, usual class: inhibitors | 1.8% of 300,000 active; calls by dose curve; tested in HEK293 cells; also: potency is read from the fitted curve at half-maximal effect
An asterisk follows results filed as active; i = inactive; ? = inconclusive; . = no result given; ! = a repeat was not active; [ ] = dose if it differs, or a comment. Hits are enriched below; roughly 6.5% of the tested compounds scored in any of these assays. % is scaled to controls: 0 for no effect and ±100 for the full control effect.

SMILES	LASV entry inh	Vaccinia mCherry	FMDV antiviral	HCMV inh	Vaccinia Venus	Marburg entry inh
COc1ccc2c(c1)OC(C)CN(CCC(=O)NCC1OCCc3ccccc31)C2 (stereo not drawn)	.	-15.4%	-5.2%	.	-7.2%	.
CCN(C(=O)COC(=O)CCOc1ccc(C(C)(C)C)cc1)c1c(N)n(Cc2ccccc2)c(=O)[nH]c1=O	.	.	?	-66.1*	.	.
O=C(Cn1c(=O)oc2cc(S(=O)(=O)N3CCCC3)ccc21)NCc1ccc(F)cc1	-3.7%[46.1 µM]	-19.0%	0.0%	-69.8*!	-16.5%	19.4%[46.1 µM]
CCOC(=O)COc1ccc(C)cc1C(=O)c1ccn2nc(-c3ccc(Cl)cc3)cc2n1	-8.6%[46.1 µM]	?	7.9%	16.7	?	?
CC(=O)N(Cc1cccnc1)c1nc2ccc(F)cc2s1	16.4%[46.1 µM]	-2.3%	-8.2%	-76.7*	-10.8%	.
CCc1cc(=O)n2[nH]c(C)c(-c3ccccc3OC)c2n1	.	-4.0%	-15.8%	4.2	-6.8%	.
O=C(Nc1ccc(OC(F)(F)F)cc1)NC1COc2ccccc2C1 (stereo not drawn)	-5.2%[46.1 µM]	i	-4.8%	-11.6	-11.2%	.
Cc1csc2nc(COC(=O)c3cccc(NC(=O)COc4ccccc4Cl)c3)cc(=O)n12	-28.3%[46.1 µM]	i	-24.3%	-61.0*	-19.9%	.
COc1cnc(-c2ccccn2)nc1Sc1ccccc1Cl	?	.	?	-98.4*	.	-3.1%
Cc1ccc(C(=O)NCCN(C)C)c(C)c1	?	-16.0%	6.2%	54.3	-5.8%	3.5%
CCc1nn2c(=O)cc(COC(=O)c3ccc(NC(=O)COc4ccccc4C)cc3)nc2s1	7.0%[46.1 µM]	-7.5%	5.5%	-15.7	-0.1%	.
OCCCNc1c2ccccc2nc2ccccc12	?	11.2µM*	-10.1%	-102.0*	10µM*	7.08µM*
COc1ccc(NC(=O)C[C@H]2C(=O)N(CCc3ccccc3)C[C@@H]2Cc2ccccc2)cc1	15.8µM*	-4.6%	-18.2%	20.4	-12.5%	.
O=C(Nc1ccc(N2CCCCC2)cc1)c1ccc2c(c1)OCCO2	?	.	-21.6%	-91.1*	.	?
CCn1cc(C(=O)NCCN(CC(C)C)CC(C)C)c(=O)c2cc(S(=O)(=O)N(C)C3CCCCC3)ccc21	22.8%[46.1 µM]	-8.6%	-1.0%	11.9	0.3%	5.8%[46.1 µM]
CCOc1ccc(-n2cc(-c3ccccc3)c3c(NCCc4ccccc4)ncnc32)cc1	-21.4%[46.1 µM]	-13.5%	-10.1%	-10.3	-9.8%	.
O=C(C[n+]1ccc(/C=N/O)cc1)N(Cc1ccccc1)Cc1ccccc1	-5.1%	i	-19.8%	-68.2*	-6.4%	-0.7%[46.1 µM]
CC(C)C1C(=O)N(Cc2cn(CC3CCCCC3)nn2)CCS(=O)(=O)N1Cc1ccc(-c2ccc(Cl)cc2)cc1 (stereo not drawn)	?	10µM*	-26.2%	-11.9	?	.
COc1ccc(NC(=O)C2Cc3c(-c4ccccc4Oc4ccccc4)ccnc3O2)cn1 (stereo not drawn)	.	-21.6%	-25.3%	-29.3	-11.1%	.
Cc1[nH]c(C)c(C(=O)/C=C/c2ccc([N+](=O)[O-])cc2)c1C	.	.	20.9%	-100.9*	.	.
C/C(=N/NC(=O)c1cccs1)c1c(C)[nH]n(-c2nc3ccccc3s2)c1=O	?	.	-14.6%	39.9	.	4.61µM*
CCN(C(=O)COC(=O)/C=C/c1cnc2ccccc2n1)c1ccccc1	.	.	-26.3%	-89.5*	.	.
Cc1c(N2C(=O)S[C@H](CC(=O)O)C2=O)c(=O)n(-c2ccccc2)n1C	.	.	.	.	.	11.7%
COc1ccc(-c2c(C)nn3c(N4CCC(C(=O)NCCN(C)C)CC4)cc(C)nc23)cc1OC	1.0%	.	19.8%	34.4	.	20.6µM*
CCC1(C2CCN(Cc3ccoc3)CC2)NC(=O)N(CC2COc3ccccc3O2)C1=O (stereo not drawn)	.	i	-13.3%	.	-7.3%	.
CC(C)=CCC/C(C)=C/CNC(=O)C[C@H]1C[C@H](C(=O)N(C(C)C)C(C)C)[C@@]2(C)c3[nH]c4ccc(Cl)cc4c3CCN2C1=O	.	?	?	7.1	?	.
COCCCNC(=O)c1ccc(Cn2c(=O)c3ccccc3n(Cc3cc(C)ccc3C)c2=O)cc1	-15.9%	.	-29.2%	18.7	.	?
O=C(NC(=S)NCCc1ccccc1)C1CCCCC1	?	i	20.2%	96.0	-8.4%	?
Cc1cccc(N=C2Sc3nc4c(C)c(C)ccc4cc3CN2CCN2CCOCC2)c1	23.1µM*	-11.1%	-29.3%	-6.9	?	16.4µM*
